The whole screen tested about 38,000 compounds, of which about 1,200 (3.2%) showed an effect of 50% or more. The median lay at about -58%. The entries come from a sample that favours strong results as a whole.

In this test the test system is Plasmodium falciparum. The test is described as follows: Calibr Malaria Delayed Death Assay SOP. Set-up: scale not given: in the data most compounds retested in dose-response had high values. The conditions noted are these: concentration 4.99e-06 (unit not given; other assays of the set use mol/L). The format is functional, organism-based.
Take `COc1cc(CN2CCCC2c2cccc(F)c2)cc(OC)c1OC` (centres undefined): the “Percent Effect” value is listed as 25.35%.
The result for `COCCn1cc(CC(=O)Nc2nc[nH]n2)c2ccccc21` reads -106.6%.
The result for `CO[C@@H]1CCN(Cc2c(C)noc2C)[C@@H]2CN(Cc3ccco3)C[C@@H]21.O=C(O)C(F)(F)F.O=C(O)C(F)(F)F` reads 39.75%; that for `Cc1ccc(C(CNCc2ccc(C#N)cc2)N2CCOCC2)s1` (centres undefined), 50.98%; that for `CN(C)CCN(Cc1ccc(C(F)(F)F)cc1)C(=O)c1cc[nH]n1`, 33.3%.
The result for `Cc1cc2cc(CNC3CCN(CC(=O)N(C)C)CC3)oc2cc1C` reads -160%; that for `CCN1CCCC1CN(CCN(C)C)S(=O)(=O)c1ccc(C#N)cc1` (centres undefined), 58.03%; that for `COc1ccc(C(C)=O)cc1CN1CCn2cccc2C1C` (centres undefined), -51.16%.
For the molecule `C[C@@H]1CN(C(=O)C2CCS(=O)(=O)CC2)CC[C@@]1(O)C1CCOCC1`, the “Percent Effect” value is reported as 70.51%.
To `COc1ccc(CNc2c(N3CCN(C)CC3)c(=O)c2=O)cc1` belongs -162.8%; to `NS(=O)(=O)c1ccc(CNCC(=O)NCc2ccc(Cl)cc2Cl)cc1`, -66.27%.
To `Cc1cc(C(C)NCCN2CCC(N(C)C)CC2)c(C)s1` (centres undefined) belongs 81.06%.
To `Cc1ncsc1CNCC(C)c1nc2ccccc2o1` (centres undefined) belongs -88.91%.
Consider `Cc1cnc2c(c1NCc1cccs1)c(=O)n(C)c(=O)n2C`, for which the “Percent Effect” value was 3.342%.
Regarding `CCOc1ccc2nc(CN3CCC(CNC(C)=O)C3)ccc2c1` (centres undefined), the “Percent Effect” value is reported as 36.59%.
The result for `Cc1ncc(CN(C)CC(O)c2ccc(OC(F)(F)F)cc2)s1` (centres undefined) reads 62.45%; that for `Cc1nc(CNC(=O)Nc2cc(F)ccc2OC(F)F)no1`, -136.5%.
To `Cc1ccc(N(CC(=O)N2CCCCC2)C(=O)C2CCCO2)cc1` (centres undefined) belongs -77.19%.
To `OCCOc1ccccc1CN1CCCC(O)(CO)C1` (centres undefined) belongs -48.41%; to `CC(C)N(C)CCC(=O)N1CCCC(c2ccc(C(=O)O)cc2)C1` (centres undefined), -175.3%.
With `C=Cn1ncc(CN2C[C@@H]3C[C@@H](O)CN3C[C@H]2Cc2ccccc2)c1C`, the “Percent Effect” value is reported as 32.93%.
The result for `CCc1cnc(CN(C(C)=O)C2CCN(CCc3ccccn3)C2)o1` (centres undefined) reads -120.8%.
The result for `O=C1CCCN1Cc1nnc2n1CCCN(C(=O)c1ccco1)C2` reads -1.82%; that for `CCc1c(C)sc2nc3n(CCN(C)C)nc(SC)n3c(=O)c12`, 13.06%.
To `Cc1ccc(C(C)(O)CNC(=O)CCn2ccnc2C(C)C)o1` (centres undefined) belongs -68.59%; to `COCCC(=O)N(Cc1ccccn1)Cc1ccccc1C`, -111.9%; to `Cn1cc(CN2CCC(CCC(=O)NCc3ccc(F)cc3)CC2)cn1`, -110.1%.
With `CC(Nc1cccc(F)c1C#N)c1cccc(S(N)(=O)=O)c1` (centres undefined), the “Percent Effect” value is -56.47%.
To `CC(c1ccc(-n2cncn2)cc1)N(C)Cc1ccccn1` (centres undefined) belongs -93.37%; to `Cc1cc(C(=O)N2CCC3(C2)CN(c2ccsc2)C(=O)CN3C)[nH]n1.O=C(O)C(F)(F)F` (centres undefined), -16.33%; to `O=C(N1CCN(CCO)CC1)C1(O)Cc2ccccc2C1`, -7.059%.
To `Fc1cnc(N2CCCC3(CCN(Cc4ccco4)C3)C2)nc1.O=C(O)C(F)(F)F.O=C(O)C(F)(F)F` (centres undefined) belongs 77%; to `COCc1n[nH]/c(=N/C(=O)COc2cnc(C)cc2O)s1`, -11.35%.
Turning to `FC1(F)CCNCC12CCN(c1ccccn1)C2` (centres undefined), the “Percent Effect” value is 56.42%.
To `O=C(O)CN1CCC(c2ccccc2)C1` (centres undefined) belongs -52.87%; to `c1ccc(CNc2ncc(CN3CCCN4CCC[C@H]4C3)cn2)cc1`, -75.33%.
In the case of `COC(=O)c1ccc(C2CC(=O)Nc3c2cnn3C)cc1` (centres undefined), the “Percent Effect” value is -67.54%.
Consider `Cc1ccc(-n2ncc3c2CCCC3N)cc1C` (centres undefined), for which the “Percent Effect” value is given as 5.746%.
To `CC(C)Oc1ccc(C(O)CNCc2ccccc2C(F)(F)F)cc1` (centres undefined) belongs 82.7%; to `CN1CCN(Cc2ccccc2CNC(=O)c2cc(Br)ccc2F)CC1`, 76.59%; to `Cc1ccc(NC2CCN(C(=O)c3ccc(C#N)cc3)CC2)nn1`, -90.82%.
In the case of `CN(C)c1nccc(N2CCO[C@H]3CN(Cc4ccsc4)C[C@H]32)n1.O=C(O)C(F)(F)F`, the “Percent Effect” value was 68.45%.
To `CCc1ccc(OCCn2cccn2)cc1` belongs -75.63%.
To `COc1ccc(C2CCN(Cc3cscn3)CC2)cc1` belongs -93.29%; to `CCn1ncc(Cl)c1CN(C)C(=O)CCn1ncc(Br)c1C`, -15.28%.
To `CN1CCCN(c2nc(C3CCCC3)nc3c2cnn3C)CC1` belongs -58.12%.
As for `CC(C)NC(=O)C1CCN(C(C)C(=O)N2CCc3sccc3C2)CC1` (centres undefined), the “Percent Effect” value amounted to -19.38%.
To `CO[C@@H]1CCN(Cc2ccoc2)C[C@@H]1Cc1ccccc1.O=C(O)C(F)(F)F` belongs 88.6%.
To `O=C(Cc1noc(C(=O)NCC2CC2)n1)Nc1cccc(C(F)(F)F)c1` belongs 7.243%; to `OC(CNC1CCSCC1)c1cccc(OCc2ccccc2)c1` (centres undefined), 73.71%; to `Cc1ccc2c(c1)CCC21CCN(C(=O)CN(C)C)CC1.O=C(O)C(F)(F)F`, 50.73%.
To `CS(=O)(=O)N1CCOCC2(CCN(C(=O)c3ccncc3)CC2)C1.O=C(O)C(F)(F)F` belongs -27.09%; to `Cn1ccnc1CN1CCCN(C(=O)c2ccc(Cl)o2)CC1`, -26.42%; to `COc1cc(OC)cc(-c2noc(C(N)CCSC)n2)c1` (centres undefined), -32.31%.
On to `COc1cccc(CNCc2c(C)nc3sc(C)cn23)c1OC`, for which the “Percent Effect” value is reported as 20.21%.
The result for `Clc1ccc(N2CCN(CCCN3CCCCC3)CC2)nc1` reads 68.33%; that for `CC(C)CC(NCc1cscn1)c1ccccn1` (centres undefined), 28.89%.
Turning to `O=C1N(Cc2cccc(F)c2F)CCCC1(O)CNC1CCCC1` (centres undefined), the “Percent Effect” value came to 59.35%.
As for `CCc1nc(CN(C)C2CCN(CCCOc3ccccc3)C2)no1` (centres undefined), the “Percent Effect” value is -2.481%.
The result for `CC(=O)N1CCCN(CC(C)(O)c2cccc(C(F)(F)F)c2)CC1` (centres undefined) reads -93.83%.
The result for `Cn1nc(CN2CCCC2)c2c1CN(CC1CC1)CC2.O=C(O)C(F)(F)F.O=C(O)C(F)(F)F` reads -21.27%.
To `Cc1cc(NC(=O)NCC2(O)CCCC2)ccn1` belongs -130.9%; to `CCCS(=O)(=O)N1C[C@H]2C[C@H](C(=O)Nc3cccnc3)[C@@H](C1)O2`, -54.27%.
Consider `Cc1ccc(CNC(C)(C)c2noc(C(C)(C)C)n2)o1`, for which the “Percent Effect” value is listed as -93.54%.
The result for `CCOc1ccccc1NC(=O)NCCc1ccoc1` reads -120.2%.
The result for `CC(NCC1(N(C)C)CCOCC1)c1ccc(Cl)cc1` (centres undefined) reads 72.75%; that for `O=C(Nc1cccc(OCC(F)F)n1)c1ccncc1`, -44.55%; that for `CCCN(CCC)c1ncc(S(=O)(=O)c2ccccc2)c(N)n1`, -11.95%.
The result for `CC(C)NC(=O)N1CCN(C(=O)NC(C)C)CC2(CNC(=O)C2)C1` reads -54.94%; that for `C[C@@H]1CN(C(=O)C2CCS(=O)(=O)CC2)C[C@@]1(O)C1CC1`, -43.61%; that for `COC[C@@]12CCC[C@@H]1CN(C(=O)CN(C)C)C2.O=C(O)C(F)(F)F`, -5.547%.
As for `CCCc1ccc(C(=O)N2CCc3c(nc(C)nc3N(C)C)C2)cc1`, the “Percent Effect” value is given as -63.88%.
The result for `O=C(NC1CCN(CC2CC2)C1)N1CCC(OC2CCCCC2)CC1` (centres undefined) reads 53.27%; that for `FC(F)(F)c1cccc(C2(CNCc3ccncc3)CCOCC2)c1`, 48.98%; that for `COCCN(C)C[C@@H]1CN(C(=O)NC2CCCCC2)C[C@@H]1CO`, -45.61%.
To `CCNS(=O)(=O)c1cnccc1N1CCN(CCO)CC1` belongs -122.2%; to `Cc1cnn(CCCNCc2csc(COc3ccccc3)n2)c1`, 70.2%.
To `CCC(C)N1CCc2nc(N3CCCC3)nc(NC(C)C)c2C1` (centres undefined) belongs 77.92%; to `Cc1cc(N(C)CCCn2cccn2)nc(N)n1`, 23.74%; to `CC(C)Nc1ccnc(N2Cc3cnc(C(C)(C)C)nc3C2)n1`, 49.86%.
As for `COc1ccccc1C(C)(C)NCc1ccco1`, the “Percent Effect” value stood at 64.69%.
The result for `CO[C@@H]1CN(c2ccccc2)S(=O)(=O)[C@@]12CCNC2` reads -24.96%; that for `Cc1cc(N(Cc2cccnc2)C2CC2)n2nc(C(F)(F)F)nc2n1`, 22.81%.
With `CC(C)CN1C(=O)CC[C@]12CC[C@@H](NC(=O)NCc1cccnc1)CC2.O=C(O)C(F)(F)F`, the “Percent Effect” value is reported as -179.5%.
To `Cc1csc(C(=O)NCCn2nc(-n3cncn3)ccc2=O)c1` belongs -119.2%; to `COCCC(=O)N1CCC2(COCc3cnc(-c4cccnc4)nc32)C1` (centres undefined), -64.26%.
The result for `CC(C)Cc1ncc2c(n1)CN(c1cc(NC3CC3)nc(N)n1)C2` reads -26.11%; that for `Cn1cc(C2CCCN2CCc2nc3ccccc3c(=O)[nH]2)cn1` (centres undefined), -41.09%; that for `CC(NCC1CCN(CCO)CC1)c1cccnc1` (centres undefined), -40.75%.
To `CO[C@@H]1CCN(Cc2ccc(C)o2)[C@H]1Cc1ccccc1.O=C(O)C(F)(F)F` belongs -53.14%; to `O=C(NCCc1ccncc1)c1cccnc1OCC(F)(F)F`, -160.3%.
Take `CCOc1ccc2ccccc2c1CNCC1CCS(=O)(=O)C1.Cl` (centres undefined): the “Percent Effect” value was determined as 73.94%.
The result for `CC(NCC1CCN(CCO)CC1)c1cccc(Cl)c1` (centres undefined) reads 84.07%; that for `Cc1cscc1-c1nc(C2CCOC2)no1` (centres undefined), -27.07%; that for `Cc1noc(C2CCC3(CCN(C(=O)c4ccnnc4)CC3)O2)n1` (centres undefined), -55.26%.
To `O=C(c1csc(C2CC2)n1)N1CCCCC1Cn1cccn1` (centres undefined) belongs -84.46%.
To `CN1CCc2nc3c(c(N)c2C1)CCCN3C` belongs -6.547%.
As to `COCCCOc1ccc(C(=O)N(C)Cc2cccc(O)c2)cn1`, the “Percent Effect” value is reported as -93.61%.
The result for `CCOc1ccc2nc(CN3CCOC(CN)C3)ccc2c1` (centres undefined) reads -11.41%.

Source of the values: ChEMBL document CHEMBL3988442, “University of Dundee, Small-Polar-MMV Screening Library” (2021).
